# Source: PubChem BioAssay (NCATS)
# Where “and” joins values, the source holds several entries; their conditions need not be identical. Equal entries are not always repeated. A number with no mark means an inactive call. Records with an inconclusive call do not appear. Calls of active or inactive are those of the source. Unless noted, calls follow the shape of the dose curve; as a rule, active = well fitted curve in the direction sought with a large enough effect; inconclusive = small, poorly fitted or top-dose-only effect, or another doubt; inactive = no such curve, though single readings can be large; an effect the other way counts as inactive or inconclusive.
# Legend:
# Tov-21-G = assay: Primary qHTS to identify gynecologic anti-cancer compounds using libraries of approved drugs and bioactive compounds (AID 1345084); settings: Gynecologic cancer cell panel viability, ATPlite luminescence, 48 h; series mostly up to 57.5 µM; also: nearly all actives have a fitted effect of over 55% in size; also: potency is read from the fitted curve at half-maximal effect
# Outline: (§1)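 ATP-based viability (ATPlite), 1,000 cells/well, 16 h pre-incubation, 48 h compound at 37 C, 5% CO2, 15 min RT before read.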
# Tov112D = assay: as above; settings: Gynecologic cancer cell panel viability, ATPlite luminescence, 48 h; series mostly up to 57.5 µM
# Outline: as §1
# [1] = target: Nuclear receptor subfamily 1 group I member 2 (Rattus norvegicus) (UniProt Q9R1A7); assay: qHTS assay for small molecule activators of the rat pregnane X receptor (rPXR) signaling pathway (AID 651751; call rule not given here; also: 0% is about no effect); settings: rPXR reporter cells, luciferase (One-Glo), 24 h
# SKOV3 = assay: Primary qHTS to identify gynecologic anti-cancer compounds using libraries of approved drugs and bioactive compounds (AID 1345084); settings: Gynecologic cancer cell panel viability, ATPlite luminescence, 48 h; series mostly up to 57.5 µM; also: nearly all actives have a fitted effect of over 55% in size; also: potency is read from the fitted curve at half-maximal effect
# Outline: as §1
# [2] = qHTS assay to identify inhibitors of the type 1 interferon - major histocompatibility complex class I in skeletal muscle: Counter screen cell viability and HiBit confirmation (AID 1347412); settings: iHSKM muscle cells + IFN-b, HiBiT or CellTiter-Glo, 24 h; for activity change, negative = inhibition: at 45.9 µM (top of the series); also: potency is read from the fitted curve at half-maximal effect; as to activity change, negative = inhibition: % is scaled to controls: 0 for no effect and ±100 for the full control effect; as to all read-outs here: nearly all actives have a fitted effect of over 60% in size
# Outline: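 CRISPR HLA-B*08:01-HiBit immortalized human myoblasts (C25cl48) stimulated with 4 ng/ml IFN-beta and compounds (12-point 1:3, top 46 uM final) for 24 h at 37 C. Duplicate plates read by HiBit lytic luminescence or CellTiter Glo ATP.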
# [3] = Drug repurposing screens with cells derived from glioblastoma tumor samples (AID 1345199); settings: GBM patient neurospheres viability, ATP luminescence, 48 h; also: % is scaled to controls: 0 for no effect and ±100 for the full control effect; nearly all actives have a fitted effect of over 40% in size
# Outline: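 Four patient lines of CD133+ GBM neurospheres were screened at several concentrations; hits were retested in those lines plus three slower-growing GBM lines, using 48-hour treatment and ATP-based viability.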
# [4] = at 45.9 µM (top of the series), tumour line B
# [5] = at 45.9 µM (top of the series), tumour line D
# [6] = at 46.1 µM (top of the series), tumour line C
# Sequence of Nuclear receptor subfamily 1 group I member 2 (Rattus norvegicus) (Q9R1A7 whole entry, looked up): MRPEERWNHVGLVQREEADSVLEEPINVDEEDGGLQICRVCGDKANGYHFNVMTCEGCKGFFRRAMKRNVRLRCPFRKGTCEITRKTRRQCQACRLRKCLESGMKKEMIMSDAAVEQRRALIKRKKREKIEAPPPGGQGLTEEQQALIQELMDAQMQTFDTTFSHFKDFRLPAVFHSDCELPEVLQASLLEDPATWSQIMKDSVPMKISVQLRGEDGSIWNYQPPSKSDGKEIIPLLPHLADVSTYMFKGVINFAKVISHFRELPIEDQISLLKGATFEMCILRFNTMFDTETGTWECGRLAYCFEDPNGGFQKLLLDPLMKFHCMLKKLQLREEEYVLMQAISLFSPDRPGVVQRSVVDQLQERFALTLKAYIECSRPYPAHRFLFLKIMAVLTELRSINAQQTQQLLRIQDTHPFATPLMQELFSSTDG
smiles,measurement,setting,value
O=c1cc(CN2CCOCC2)occ1OCCCCCSc1ccnc2cc(C(F)(F)F)ccc12,Potency,Tov-21-G,inactive
same,Potency,Tov112D,inactive
O=c1c(-c2ccc(O)cc2)coc2cc(O)ccc12,max response,[1],6.21% and 11.9%
O=C(O)c1ccccc1C(=O)Nc1ccc(-c2ccccc2)cc1,Potency,SKOV3,25.1 µM (active)
same,Potency,[2]; HiBiT,14 µM (active)
same,"activity change, negative = inhibition",[2]; Viability,-4.23%
C[C@H](NC(=O)C(=O)Nc1ccccc1C(C)(C)C)C(=O)N[C@@H](CC(=O)O)C(=O)COc1c(F)c(F)cc(F)c1F,"activity change, negative = inhibition",[2]; HiBiT,-0.932%
same,"activity change, negative = inhibition",[2]; Viability,0.0107%
COc1ccc(Cc2nccc3cc(OC)c(OC)cc23)cc1OC,"activity change, negative = inhibition",[2]; HiBiT,-26.2%
same,"activity change, negative = inhibition",[2]; Viability,-0.43%
CC/C(=C(\c1ccccc1)c1ccc(OCCN(C)C)cc1)c1ccccc1,Potency,Tov-21-G,inactive
same,Potency,Tov112D,inactive
NS(=O)(=O)c1ccc(NC2=CC(=O)c3ccccc3C2=O)cc1,Potency,[2]; HiBiT,3.52 µM (active)
same,Potency,[2]; Viability,4.97 µM (active)
Cc1nnc(C(C)C)n1C1C[C@H]2CC[C@@H](C1)N2CC[C@H](NC(=O)C1CCC(F)(F)CC1)c1ccccc1 (some centres not stated),"activity, negative = cell killing",[3]; [4],-4.81%
same,"activity, negative = cell killing",[3]; [5],-11.6%
same,"activity, negative = cell killing",[3]; [6],5.31%
c1ccc2c(-c3cnn4cc(-c5ccc(N6CCNCC6)cc5)cnc34)ccnc2c1,Potency,[2]; HiBiT,7.87 µM (active)
C[N+]1(C)[C@@H]2CC(OC(=O)[C@H](CO)c3ccccc3)C[C@H]1[C@H]1O[C@@H]12 (some centres not stated),"activity, negative = cell killing",[3]; [4],-9.31%
same,"activity, negative = cell killing",[3]; [5],-20.1%
same,"activity, negative = cell killing","[3]; at 46 µM (top of the series), tumour line A",-28.4%
same,"activity, negative = cell killing",[3]; [6],-22.8%
